This passage reports outcome results from PubChem BioAssay AID492950 (Southern Research Specialized Biocontainment Screening …, 2010).

The assay is described as follows: viability loss in mammalian cells – cytotoxicity control, dose response (AID 492950). The conditions noted are these: mammalian cell viability, cytotoxicity counter-screen; series mostly up to 40 µM. (The purpose of a counterscreen is to sort out artefacts and off-target activity.)

Entries with a potency or affinity are not part of this list. Activity calls are given as the source filed them. The rule behind the calls is not given here.

Regarding `Cc1ccc(C(=O)Oc2ccc([N+](=O)[O-])cc2)cc1S(=O)(=O)N1CCCCCC1`, the outcome was inactive. For `CCC(C)[C@@H](NC(=O)OC(C)(C)C)c1nnc(S(=O)(=O)Cc2cccc(C)c2)o1` (stereo not given in full), the molecule was called inactive. Turning to `CCCCc1ccc(NC(=O)CSCc2cc(=O)[nH][nH]2)cc1`, the outcome was inactive. Consider `Fc1ccc(Nc2nc(Oc3ccccc3F)nc(N3CCCC3)n2)cc1`, for which the molecule was classed as inactive. As to `Cc1ccc(SCc2[nH]nc3c2C2(CCSCC2)C(C#N)=C(N)O3)cc1`, the molecule was called inactive. For the molecule `CCCc1c(-c2ccc(O)cc2)nn(-c2ccc(O)cc2)c1-c1ccc(O)cc1`, the outcome was inactive. For the molecule `Cc1ccc(C2C(C#N)=C(N)Oc3n[nH]c(-c4cccs4)c32)cc1` (stereo not given), the result was inactive. As to `Cc1cc(-c2[nH]nc3c2C(c2ccsc2)C(C#N)=C(N)O3)c(C)s1` (stereo not given), the outcome was inactive. With `COc1ccc(N(C(=O)COc2cccc(C)c2)S(=O)(=O)c2ccc(C)cc2)cc1`, the molecule was classed as inactive. Take `CC(=O)Nc1cc(OC(=O)c2ccco2)cc(OC(=O)c2ccco2)c1`: the molecule was called inactive. With `Cc1ccccc1-c1nc(CN(C)C(C)c2ccon2)c(C)o1` (stereo not given), the molecule was classed as inactive. With `COC(=O)C(C#N)C(c1cccnc1)c1c(C)[nH][nH]c1=O` (stereo not given) the entry was “inactive”; with `Cc1cc(-c2[nH]nc3c2C(c2ccc(Cl)cc2)C(C#N)=C(N)O3)c(C)s1` (stereo not given), “inactive”; with `COc1ccc(-c2[nH]nc3c2C(c2ccoc2)C(C#N)=C(N)O3)cc1` (stereo not given), “inactive”.

For `O=C(Cc1cc(=O)[nH][nH]1)N/N=C/c1c(F)cccc1Cl`, the call was inactive. In the case of `CCOC(=O)C/C(C)=N/NC(=O)COc1ccccc1C`, the molecule was classed as inactive. With `C/C(=N/NC(=O)Cc1cc(=O)[nH][nH]1)c1ccc([N+](=O)[O-])cc1`, the call was inactive. With `O=C(Cc1ccccc1)c1c[nH]c(C(=O)C(Cl)(Cl)Cl)c1`, the molecule was classed as inactive. Then `O=C1CC(CSc2ccc(Cl)cc2)=NN1`, with “inactive”.

As for `Cc1ccc(-n2nnc3c(SCC(=O)NCC4CCCO4)ncnc32)cc1` (stereo not given), the molecule was classed as inactive.

`Cc1ccc(-c2cc(=O)[nH][nH]2)c(C)c1`: the outcome was inactive. With `N#CC1=C(N)Oc2n[nH]c(-c3cccs3)c2C1c1ccsc1` (stereo not given) the entry was “inactive”; with `CCCCCCOC(=O)c1ccc(OC(=O)c2cccnc2)cc1`, “inactive”; with `O=C(Cc1cc(=O)[nH][nH]1)N/N=C/c1cccc(Cl)c1Cl`, “inactive”. For `Cc1ccc(SCC2=NNC(=O)C2)cc1`, the call was inactive.

For `O=C(Cc1cc(=O)[nH][nH]1)N/N=C/c1c(Cl)cccc1Cl`, the molecule was classed as inactive. As to `O=C(Cc1cc(=O)[nH][nH]1)N/N=C/c1ccccc1[N+](=O)[O-]`, the molecule was called inactive. With `CCOc1ccc(-c2[nH]nc3c2C(c2ccc(O)cc2)C(C#N)=C(N)O3)cc1` (stereo not given) the entry was “inactive”. Turning to `COc1cccc(-c2[nH]nc3c2C(c2ccsc2)C(C#N)=C(N)O3)c1` (stereo not given), the molecule was called inactive.

On to `CSCCC1C(C#N)=C(N)Oc2n[nH]c(-c3cccs3)c21` (stereo not given), for which the outcome was inactive.
